Like-named read-outs stand apart in the source and are kept apart here.

Common to all, as to parameters: species or system human, MV4-11 + K-562 + COLO205 + SK-N-BE2 + OVCAR-8
For one assay, the system named is BCR. The conditions noted are these: read-out: apparent Kd, n = 1.
The next assay relates to CAMKK2. As to conditions: read-out: apparent Kd, n = 1.
The next assay deals with CHEK1. The conditions noted are these: read-out: apparent Kd, n = 1.
In another assay the test system is EPHA4. As to conditions: read-out: apparent Kd, n = 1.
A further assay has as its system EPHA5. The conditions noted are these: read-out: apparent Kd, n = 1.
The next assay concerns EPHB2. As to conditions: read-out: apparent Kd, n = 1.
For the next assay, the system named is EPHB4. The conditions noted are these: read-out: apparent Kd, n = 1.
The subject of a further assay is MAPK9. As to conditions: read-out: apparent Kd, n = 1.
For a further assay, the system named is PRKACA. As to conditions: read-out: apparent Kd, n = 1.
In a further assay the test system is PRKACB. The conditions noted are these: read-out: apparent Kd, n = 1.
For the next assay, the system named is PRKAG2. As to conditions: read-out: apparent Kd, n = 1.
The test system of another assay is TNK1. The conditions noted are these: read-out: apparent Kd, n = 1.
Another assay concerns TNK2. As to conditions: read-out: apparent Kd, n = 1.
For a further assay, the system named is CDK16. The conditions noted are these: read-out: apparent Kd, n = 1.
Another assay relates to MARK3. The conditions noted are these: read-out: apparent Kd, compound concentrations: 100 nM and 1000 nM (sheet 'Samples'), n = 1.
A further assay relates to RPS6KA4. The conditions noted are these: read-out: apparent Kd, compound concentrations: 100 nM and 1000 nM (sheet 'Samples'), n = 1.
The next assay concerns STK4. The conditions noted are these: read-out: apparent Kd, n = 1.
Another assay deals with ATM. The conditions noted are these: read-out: apparent Kd, compound concentrations: 100 nM and 1000 nM (sheet 'Samples'), n = 1.
In another assay the test system is CSNK1D. As to conditions: read-out: apparent Kd, compound concentrations: 100 nM and 1000 nM (sheet 'Samples'), n = 1.
For another assay, the system named is AURKA. The conditions noted are these: read-out: apparent Kd, n = 1.
The mark [1] stands for this setting: compound concentrations:100 nM and 1000 nM (sheet 'Samples').

For `CS(=O)(=O)CCn1c(=O)c(Oc2ccc(F)cc2F)cc2cnc(NC3CCOCC3)nc21` [RO5027956-000], the potency estimated from few doses with BCR (setting [1]) is 693 nM; in the assay with CAMKK2 (setting [1]) it was 1270 nM; with CHEK1 (setting [1]), 1500 nM; in the assay with EPHA4 (setting [1]) it was 896 nM; in the assay with EPHA5 (setting [1]), 751 nM; with EPHB2 (setting [1]), 720 nM. The potency estimated from few doses was 519 nM in the assay with EPHB4 (setting [1]); 494 nM in the assay with MAPK9 (setting [1]); 2090 nM in the assay with PRKACA (setting [1]); 977 nM in the assay with PRKACB (setting [1]); 497 nM in the assay with PRKAG2 (setting [1]); 487 nM with TNK1 (setting [1]). Moreover, the potency estimated from few doses with TNK2 (setting [1]) is 521 nM.

Turning to `Cl.Cl.NC(CNC(=O)c1cc(Br)c(-c2ccnc3[nH]ccc23)s1)c1ccccc1.NC(CNC(=O)c1cc(Br)c(-c2ccnc3[nH]ccc23)s1)c1ccccc1` (centres unmarked) [GSK1322949A], the potency estimated from few doses with PRKACA (compound concentrations: 100 nM and 1000 nM (sheet 'Samples'), CATDS: 2.91010350116075E-2) was 1300 nM.

As to `CNCC#Cc1c(F)ccc2c1/C(=C/c1[nH]ccc1OC)C(=O)N2.Cl` [RO0281601-001], the potency estimated from few doses in the assay on CDK16 (compound concentrations: 100 nM and 1000 nM (sheet 'Samples'), CATDS: 5.4243920353091599E-2) was 173 nM; with MAPK9 (compound concentrations: 100 nM and 1000 nM (sheet 'Samples'), CATDS: 2.4377657095079101E-2), 1310 nM; in the assay with MARK3 (CATDS: 2.1082964771659999E-2), 2280 nM; in the assay on RPS6KA4 (CATDS: 3.0047903909945699E-2), 696 nM.

Consider `Cc1cccc(Nc2nc(N[C@H]3CCNC3)ncc2C(N)=O)c1.Cl` [GSK2197149A], for which the potency estimated from few doses in the assay with STK4 (setting [1]) is 1490 nM.

On to `CCn1c(-c2cccnc2O)nc2cnccc21` [SB-736715], for which the potency estimated from few doses was 146 nM in the assay with ATM (CATDS: 6.3051453748071404E-2); 2030 nM with CDK16 (compound concentrations: 100 nM and 1000 nM (sheet 'Samples'), CATDS: 1.2342830833646699E-2); 1950 nM in the assay with MAPK9 (compound concentrations: 100 nM and 1000 nM (sheet 'Samples'), CATDS: 1.25360352526476E-2); 1130 nM in the assay with PRKAG2 (compound concentrations: 100 nM and 1000 nM (sheet 'Samples'), CATDS: 1.6059828940045699E-2); 1510 nM in the assay on STK4 (compound concentrations: 100 nM and 1000 nM (sheet 'Samples'), CATDS: 1.39715497774644E-2).

`NCC(NC(=O)c1cc(-c2cn[nH]c2)c(-c2ccnc3[nH]ccc23)s1)c1ccccc1.NCC(NC(=O)c1cc(-c2cn[nH]c2)c(-c2ccnc3[nH]ccc23)s1)c1ccccc1.O=C(O)C(F)(F)F.O=C(O)C(F)(F)F` (centres unmarked) [GSK1325775A]: the potency estimated from few doses with CSNK1D (CATDS: 2.89439417277669E-2) was 2450 nM; with PRKACA (compound concentrations: 100 nM and 1000 nM (sheet 'Samples'), CATDS: 4.90722253933666E-2) it was 503 nM; with PRKACB (compound concentrations: 100 nM and 1000 nM (sheet 'Samples'), CATDS: 4.09510310832654E-2), 782 nM.

On to `CC(C)Oc1ccc2c(-c3ccnc(Nc4ccc(N5CCN(C)CC5)cc4)n3)cnn2n1` [GW696155X], for which the potency estimated from few doses is 602 nM in the assay on AURKA (setting [1]), 1910 nM in the assay with CDK16 (setting [1]) and 1010 nM in the assay with MAPK9 (setting [1]).

With `CNc1cc(-c2ccc3c(N)n[nH]c3c2)nc(N)n1` [GSK2224810A], the potency estimated from few doses with PRKAG2 (setting [1]) is 1090 nM.

In the case of `c1cnn2ncc(-c3ccnc(Nc4ccc5c(c4)OCCO5)n3)c2c1` [GW806290X], the potency estimated from few doses was 989 nM with CDK16 (compound concentrations: 100 nM and 1000 nM (sheet 'Samples'), CATDS: 2.45493373786023E-2); 761 nM in the assay on CSNK1D (CATDS: 2.68711493268559E-2); 1140 nM in the assay on MAPK9 (compound concentrations: 100 nM and 1000 nM (sheet 'Samples'), CATDS: 2.34417692705663E-2).

In the case of `CN(c1ccc(NC(=O)NCCN2CCOCC2)cc1)c1ccnc(Nc2ccc(CS(C)(=O)=O)cc2)n1.Cl` [GW830365A], the potency estimated from few doses with AURKA (compound concentrations: 100 nM and 1000 nM (sheet 'Samples'), CATDS: 7.5652675544933198E-2) is 444 nM; in the assay with TNK1 (compound concentrations: 100 nM and 1000 nM (sheet 'Samples'), CATDS: 5.9117233589801498E-2), 792 nM.

`CN(C)CC(O)COc1ccc(Nc2nccc(-c3cnn4nc(N5CCOCC5)ccc34)n2)cc1` (centres unmarked) [GW767488X]: the figures for the potency estimated from few doses in the assay on CDK16 (setting [1]) and in the assay on MAPK9 (setting [1]) were 262 nM and 134 nM, respectively.

Turning to `Cc1ccccc1-n1ncc(C(=O)c2ccccc2)c1N` [RO1151248-000], the potency estimated from few doses in the assay on ATM (CATDS: 4.4938913040114402E-2) was 302 nM; with BCR (compound concentrations: 100 nM and 1000 nM (sheet 'Samples'), CATDS: 2.0148747001584599E-2) it was 1380 nM; in the assay with CAMKK2 (compound concentrations: 100 nM and 1000 nM (sheet 'Samples'), CATDS: 1.8448697661517601E-2), 1790 nM; in the assay with CHEK1 (compound concentrations: 100 nM and 1000 nM (sheet 'Samples'), CATDS: 1.9023399407062401E-2), 1630 nM; with EPHA4 (compound concentrations: 100 nM and 1000 nM (sheet 'Samples'), CATDS: 2.34305639617714E-2), 955 nM; in the assay with EPHA5 (compound concentrations: 100 nM and 1000 nM (sheet 'Samples'), CATDS: 2.3755462861685599E-2), 926 nM. The potency estimated from few doses with EPHB2 (compound concentrations: 100 nM and 1000 nM (sheet 'Samples'), CATDS: 2.84737750154796E-2) was 640 nM; in the assay on EPHB4 (compound concentrations: 100 nM and 1000 nM (sheet 'Samples'), CATDS: 3.0398268163298901E-2) it was 567 nM; with TNK1 (compound concentrations: 100 nM and 1000 nM (sheet 'Samples'), CATDS: 3.5283149780083803E-2) it was 439 nM; with TNK2 (compound concentrations: 100 nM and 1000 nM (sheet 'Samples'), CATDS: 3.5082928227748202E-2), 443 nM.

As for `COc1cc[nH]c1/C=C1\C(=O)Nc2ccc(F)c(C#CC3(O)CCNCC3)c21.Cl` [RO0282986-001], the potency estimated from few doses in the assay on CDK16 (compound concentrations: 100 nM and 1000 nM (sheet 'Samples'), CATDS: 3.6317667749827198E-2) is 71.4 nM; in the assay on MAPK9 (compound concentrations: 100 nM and 1000 nM (sheet 'Samples'), CATDS: 1.5639148944551099E-2), 359 nM; in the assay on MARK3 (CATDS: 1.4968914388982501E-2), 398 nM; in the assay with RPS6KA4 (CATDS: 2.8007008589504299E-2), 111 nM; in the assay with STK4 (compound concentrations: 100 nM and 1000 nM (sheet 'Samples'), CATDS: 1.59534503193824E-2), 343 nM.
